Measles CPE: protection of cells from measles virus. 1.5% of 140,000 active. Measles virus-infected cells, CPE protection, absorbance. protection (pct of control), % at 4 µM. AID 841; in the data active = protection mostly above about 24%, no sharp cut-off; inactive = mostly below about 26%
CYP2C9 activ: CYP2C9 (human) activation. 1.4% of 96,000 active. activation factor at 5 µM. P11712. recombinant CYP2C9, luciferin-H conversion, luminescence; active compounds read high; factor 1 = untreated enzyme, 0 = blocked;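 active = activation factor of 2 or more for CYP2C9 at a 5 µM dose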
CYP2C9 inhib: inhibitors of human CYP2C9 | inhibition, % at 5 µM | 20% of 96,000 active | CYP2C9 Supersomes, luciferin-H conversion, luminescence | P11712;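 active = blocking of liver enzyme CYP2C9 beyond about 50% at 5 µM, limit read from the data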
CYP2C19 inhib: blocks human cytochrome P450 2C19; CYP2C19 Supersomes, luciferin-H EGE luminescence, 30 min; P33261; 21% of 96,000 active; inhibition, % at 5 µM; AID 778;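 active = CYP2C19 inhibition above a set limit at 5 µM in the primary screen, cut at about 50% in these data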
Target sequence (P33261 whole entry, looked up): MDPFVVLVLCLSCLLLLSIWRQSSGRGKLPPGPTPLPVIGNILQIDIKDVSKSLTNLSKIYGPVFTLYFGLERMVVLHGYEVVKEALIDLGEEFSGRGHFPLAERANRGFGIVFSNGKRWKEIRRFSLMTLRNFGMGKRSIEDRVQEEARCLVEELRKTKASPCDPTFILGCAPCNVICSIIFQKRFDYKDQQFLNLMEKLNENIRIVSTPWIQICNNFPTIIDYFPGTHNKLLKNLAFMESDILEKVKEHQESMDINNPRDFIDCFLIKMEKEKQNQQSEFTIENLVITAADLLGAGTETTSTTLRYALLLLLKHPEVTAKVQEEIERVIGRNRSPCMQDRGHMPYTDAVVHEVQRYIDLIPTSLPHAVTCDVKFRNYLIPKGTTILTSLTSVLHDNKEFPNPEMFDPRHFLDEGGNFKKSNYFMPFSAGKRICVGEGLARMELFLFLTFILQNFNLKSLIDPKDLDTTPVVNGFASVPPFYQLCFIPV
CYP2C19 act: cytochrome P450 2C19 (human) activation; P33261; recombinant CYP2C19, luciferin-H EGE luminescence; active compounds read high; 0 = fully inhibited enzyme, 1 = untreated enzyme; activation factor at 5 µM; 96,000 tested, under 10 active; AID 1025;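 active = activation factor of at least 2 at 5 µM in the primary screen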
Numbers stand for hits; i = inactive; nt = no result given. Only some compounds are listed: those with a hit (about 22% of all), similar ones and a draw of the others.

SMILES | Measles CPE | CYP2C9 activ | CYP2C9 inhib | CYP2C19 inhib | CYP2C19 act
COCCOc1ccc(C(F)(F)F)cc1NC(=O)c1ccccc1 | i | nt | nt | nt | nt
Oc1ccc(C(c2nnnn2C2CCCC2)N2CCc3ccccc3C2)cc1 (stereo not drawn) | i | i | 81 | 94 | i
COC(=O)c1cc(COC(=O)c2ccc(OC)c(S(=O)(=O)N3CCCC3)c2)oc1C | i | i | 97 | 98 | i
COc1cc(NC(=O)C(C)C)ccc1NC(=O)c1ccco1 | i | i | 64 | i | i
O=C(CCCCn1c(=O)c2ccccc2n(CC(=O)NC2CCCC2)c1=O)NCc1ccco1 | i | i | 62 | i | i
COc1ccccc1NS(=O)(=O)CC12CCC(CC1=O)C2(C)C (stereo not drawn) | i | i | i | 77 | i
CCC1CCCCN1CCCn1c(=S)[nH]c2ccccc2c1=O (stereo not drawn) | i | i | i | i | i
CC(=O)Nc1ccccc1-c1nc2ccc(C(=O)N3CCN(c4cc(C)ccc4C)CC3)cc2[nH]c1=O | i | i | 99 | 70 | i
CCOC(=O)N1CCN(c2ncnc3c2[nH]c2ccc(OC)cc23)CC1 | i | i | i | 56.0 | i
CCc1cc(C(=O)Cc2cnn(-c3ccccc3)c2)c(O)cc1O | i | i | i | 55 | i
COC(=O)c1ccc(NC(=O)CSc2nnc(-c3ccncc3)n2N)cc1 | i | i | i | i | i
COc1ccc(C(CNC(=O)c2cc(C)oc2C)N2CCOCC2)cc1 (stereo not drawn) | i | i | i | 60 | i
COc1ccc(C(=O)CSc2nnc(CNC(=O)c3ccc(OC)cc3)n2C)cc1 | i | i | i | i | i
Cc1cc(NCc2ccccn2)ccc1Br | i | i | i | 63 | i
O=C(CSc1nnc(Cc2cccs2)n1Cc1ccco1)Nc1ccc(Cl)cc1Cl | i | i | 61.9 | i | i
CCC1CCCCN1C(=O)Cn1c(C(=O)OC)cc2ccsc21 (stereo not drawn) | i | i | i | 53 | i
CCOc1cc(S(=O)(=O)NCc2ccccc2)ccc1F | i | i | i | i | i
Cc1cnc(C(=O)Nc2nccs2)cn1 | i | i | i | i | i
COCCn1c(COc2ccc(OC)cc2)nc2ccccc21 | i | i | i | 92.0 | i
COc1ccccc1NC(=O)c1sc2nc(Cc3ccccc3)cc(C(F)(F)F)c2c1N | i | i | i | i | i
CCOC(=O)c1c(N)nn(C(=O)CC)c1-c1ccccc1 | i | nt | nt | nt | nt
CCOC(=O)c1nnn(-c2nc(OC)nc(N3CCCC3)n2)c1-c1ccccc1 | i | i | 53 | 68 | i
CC(=O)c1ccc(N2CCN(C(=O)CCS(=O)(=O)c3ccc(C)cc3)CC2)cc1 | 47.4 | i | i | i | i
CCN(c1ccc(NC(=O)COC(=O)c2ccc(C)c(S(=O)(=O)N3CCOCC3)c2)cc1)C(C)C | i | i | i | i | i
COCCn1nnnc1C(c1ccccn1)N1CCN(c2cccc(C)c2C)CC1 (stereo not drawn) | i | nt | nt | nt | nt
SMILES | Measles CPE | CYP2C9 activ | CYP2C9 inhib | CYP2C19 inhib | CYP2C19 act
Cc1ccc(N2C(=O)C(Cl)=C(N3CCOCC3)C2=O)cc1Cl | i | nt | nt | nt | nt
O=C(Nc1ccncc1)c1cccc(F)c1 | i | i | i | 56 | i
O=C(CCNS(=O)(=O)c1cccc2nsnc12)NC1CCCc2ccccc21 (stereo not drawn) | i | i | i | i | i
Cc1ccc(S(=O)(=O)N2CCN(S(=O)(=O)c3ccccc3)C2c2ccc(N(C)C)cc2)cc1 (stereo not drawn) | i | i | 88 | 94 | i
CCCCCC(=O)Nc1ccc(N2CCN(CC)CC2)c(Cl)c1 | i | i | 66.9 | i | i
COC(=O)c1noc(-c2ccc(C)cc2)n1 | i | i | i | i | i
CC1CN(C2CCN(S(=O)(=O)Cc3ccccc3)CC2)CC(C)O1 (stereo not drawn) | i | i | i | i | i
COc1ccc(Cl)cc1C(=O)CSc1nnnn1C1CCCCC1 | i | i | i | 69 | i
Cc1ccc2nc(CSc3nnc(Cc4cccs4)n3C3CCCCC3)cc(=O)n2c1 | i | i | 52 | 71 | i
CN(Cc1ccccc1)C(=O)c1cccc(NC(=O)c2ccco2)c1 | i | 3.1 | i | i | i
Cc1ccc(S(=O)(=O)Cn2nnnc2CN2CCOCC2)cc1 | i | i | i | i | i
COC(=O)C(Nc1ccccc1Cl)(c1cc(C)c(O)c(C)c1)C(F)(F)F (stereo not drawn) | i | i | 98.7 | 99.7 | i
CCOC(=O)/C(N=O)=C(\O)C1CCN(C(=O)OCC)CC1 | i | i | i | i | i
COc1ccc(/C=N/NC(=O)c2cccc(NC(=O)c3ccccc3)c2)c(C(=O)O)c1OC | i | nt | nt | nt | nt
CCOC(=O)c1[nH]c(=O)c2ccccc2c1O | i | nt | nt | nt | nt
O=C(/C=C/c1cn(CC(O)CN2CCCCCC2)c2ccccc12)c1cccs1 (stereo not drawn) | i | nt | nt | nt | nt
Cc1ccc(C2Nc3ccccc3C(=O)N2Cc2ccco2)cc1 (stereo not drawn) | i | i | 86 | i | i
O=C(c1ccc2snnc2c1)N1CCN(c2ccccc2)CC1 | i | i | 65 | 100 | i
c1ccc(CCc2ccccc2-c2nc(-c3cccnc3)no2)cc1 | i | i | i | i | i
CN(C)c1ccc(NC(=O)COC(=O)c2cc(=O)c3ccccc3o2)cc1 | i | nt | nt | nt | nt
CCOC(=O)c1ccc(NC(=O)CSc2nccn2C)cc1 | i | i | i | 60 | i
COc1ccc(-c2oc(NC(=O)c3ccc(C)cc3)c(C#N)c2-c2ccc(OC)cc2)cc1 | i | i | 94 | 69 | i
CC(C)c1ccc(C2CC(=O)N3CN(C)CSC3=C2C#N)cc1 (stereo not drawn) | i | i | i | i | i
Cn1c(=O)c2c(ncn2CC(=O)Nc2nc3ccc(F)cc3s2)n(C)c1=O | i | i | 58.6 | i | i
COC(=O)c1ccccc1NC(=O)CSc1nc2ccccc2c(=O)[nH]1 | i | i | 59 | i | i
SMILES | Measles CPE | CYP2C9 activ | CYP2C9 inhib | CYP2C19 inhib | CYP2C19 act
COc1ccc([N+](=O)[O-])cc1NC(=O)Cc1c(Cl)cccc1Cl | i | nt | nt | nt | nt
O=C(COc1cccnc1[N+](=O)[O-])NC1CCS(=O)(=O)C1 (stereo not drawn) | i | nt | nt | nt | nt
CC1CCN(c2cc(C#N)c(C#N)cc2[N+](=O)[O-])CC1 | i | i | i | i | i
O=C(COc1cccc2ccccc12)NNC(=O)C1CCCO1 (stereo not drawn) | i | i | i | i | i
Cn1c(C(=O)N2CCN(c3nc4ccccc4s3)CC2)cc2sccc21 | i | i | i | i | i
C=CCNc1nc(SCC=C)nc2ccsc12 | i | i | i | i | i
Cc1cc(C(=O)c2ccc(C(C)(C)C)cc2)c(NC(=O)CCl)s1 | i | nt | nt | nt | nt
CCCc1cc(=O)[nH]c(/N=C(/NC(=O)C(C)N2C(=O)c3ccccc3C2=O)Nc2ccccc2)n1 (stereo not drawn) | i | i | 62 | i | i
C1=Nc2c(Nc3ccccc3)ncnc2Oc2ccccc21 | i | i | 62 | 54 | i
O=C(N/N=C/c1cccs1)c1cc(-c2ccncc2)nc2ccccc12 | i | nt | nt | nt | nt
O=C(O)CSC1CC(=O)N(c2ccc(Cl)c(Cl)c2)C1=O (stereo not drawn) | i | i | i | 64 | i
Cc1ccc(NC(=O)CC2S/C(=N/c3nccs3)N(C)C2=O)c(C)c1 (stereo not drawn) | i | i | 97.9 | 95.6 | i
Cc1ccc(Cc2nc(-c3cccnc3)no2)cc1 | i | nt | nt | nt | nt

Screening data deposited in PubChem BioAssay by several laboratories.
